Most compounds without a hit are left out; they make up all but 12% or so of the library.
BAZ2B inh = qHTS Assay for Inhibitors of BAZ2B | Bromodomain adjacent to zinc finger domain protein 2B (Homo sapiens), Q9UIF8 | AlphaScreen BAZ2B-H3K14Ac peptide displacement | Potency, µM (highest dose often 114 µM), actives largely listed as inhibitors | actives 4.4% (n = 360,000) | AID 504333, 2011; further: nearly all actives have a fitted effect of over 60% in size
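Multi-concentration screen (max 110 uM) measuring displacement of acetylated histone H3 peptide from BAZ2B by AlphaScreen, using 50 nM protein, 50 nM peptide and 10 ug/mL streptavidin donor plus Ni-chelate acceptor beads.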
HP1b binding inh = HTS for Inhibitors of HP1-beta Chromodomain Interactions with Methylated Histone Tails; Potency, µM (doses to about 114 µM), usual class: inhibitors; AlphaScreen HP1-beta / biotin-H3K9me3 peptide binding; Chromobox protein homolog 1 (Homo sapiens), P83916; actives 0.56% (n = 390,000); further: nearly all actives have a fitted effect of over 70% in size
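Compound inhibition of the preformed complex between 50 nM HP1-beta and 50 nM biotinylated H3K9me3 peptide was read by AlphaScreen. Buffer was PBS pH 7.4 with 0.01% Tween-20. Incubations ran 30 min at room temperature, with 10 ug/mL donor/acceptor beads.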
G9a inh = qHTS Assay for Inhibitors of Histone Lysine Methyltransferase G9a; Potency, µM (highest dose often 102 µM), hits mostly inhibitors; actives 8.8% (n = 350,000); AID 504332, 2011; G9a H3K9 monomethylation, AlphaScreen, 2 h; further: nearly all actives have a fitted effect of over 75% in size
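Methyltransferase reactions run at room temperature for 2 h (20 nM enzyme, 500 nM biotin-H3K9 peptide, 20 uM SAM) after a 15 min compound preincubation; product detected by AlphaScreen beads and anti-H3K9me1 antibody.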
Sfp inh = qHTS Assay for Inhibitors of Bacillus subtilis Sfp phosphopantetheinyl transferase (PPTase) | 4'-phosphopantetheinyl transferase ffp (Bacillus subtilis), Q9F4F7 | Biochemical Sfp PPTase activity, qHTS | Potency, µM, hits mostly inhibitors | actives 3.5% (n = 310,000) | AID 1490, 2009;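 further: the enzyme is Sfp with the accession as filed and its product quenches rhodamine fluorescence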
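Step 1, compound plus 15 nM Sfp-PPTase, 15 min, room temperature. Step 2, add rhodamine-CoA (5 uM) and BHQ-2-YbbR (12.5 uM). Step 3, read 525/598 nm fluorescence at 0 and 30 min.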
TDP1 block = qHTS Assay for Inhibitors of Tyrosyl-DNA Phosphodiesterase (TDP1); recombinant TDP1, AlphaScreen DNA substrate cleavage; Potency, µM (titrated, usually from 130 µM), actives largely listed as inhibitors; actives 0.28% (n = 350,000); AID 485290, 2010; further: nearly all actives have a fitted effect of over 40% in size
Target sequence (Q9NUW8 whole entry, looked up): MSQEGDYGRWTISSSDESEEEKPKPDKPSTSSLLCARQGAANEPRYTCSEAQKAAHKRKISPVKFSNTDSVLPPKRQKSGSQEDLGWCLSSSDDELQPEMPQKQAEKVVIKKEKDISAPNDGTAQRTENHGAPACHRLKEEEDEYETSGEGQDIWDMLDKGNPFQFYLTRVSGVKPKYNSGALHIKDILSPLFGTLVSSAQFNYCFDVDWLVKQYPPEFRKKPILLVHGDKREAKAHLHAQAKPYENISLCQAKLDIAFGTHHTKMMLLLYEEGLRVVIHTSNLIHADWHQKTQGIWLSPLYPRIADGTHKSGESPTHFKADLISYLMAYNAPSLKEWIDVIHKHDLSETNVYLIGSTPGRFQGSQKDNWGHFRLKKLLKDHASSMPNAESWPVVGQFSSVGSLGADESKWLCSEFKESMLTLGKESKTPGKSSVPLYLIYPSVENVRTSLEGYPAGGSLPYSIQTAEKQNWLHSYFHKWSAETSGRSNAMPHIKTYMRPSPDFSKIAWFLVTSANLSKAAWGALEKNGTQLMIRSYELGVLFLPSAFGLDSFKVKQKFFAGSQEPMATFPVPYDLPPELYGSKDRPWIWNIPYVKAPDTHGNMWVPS
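E. coli-derived human Tdp1, 1 nM final. Cpd preinc 15 min RT; substrate 15 nM final, 5 min RT; AS bead mix 10 ug/ml final, 10 min RT. Signal loss = tyrosine-FITC cleavage. No-enzyme wells = max signal.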
JMJD2A Tudor inh = qHTS Assay for Inhibitors of JMJD2A-Tudor Domain; Lysine-specific demethylase 4A (Homo sapiens), O75164; AlphaScreen JMJD2A-Tudor / H3K4me3 peptide binding; Potency, µM (doses to about 114 µM), most hits filed as inhibitors; actives 4.4% (n = 390,000); AID 504339, 2011; further: nearly all actives have a fitted effect of over 50% in size
Large screens that a line does not name were inactive; ! = repeats disagree. The call rests on the fitted dose curve; in most records, active means well fitted curve in the direction sought with a large enough effect; inconclusive means small, poorly fitted or top-dose-only effect, or another doubt; inactive means no such curve, though single readings can be large; an effect the other way counts as inactive or inconclusive.

O=C(NCc1ccco1)C1Cc2ccccc2CN1C(=O)c1ccco1 (stereo not given)	BAZ2B inh 79µM, JMJD2A Tudor inh inconclusive (no result: TDP1 block)
COc1cccc2cc(C(=O)Oc3ccccc3)c(=O)oc12	BAZ2B inh inconclusive (no result: G9a inh)
CCCNC(=O)Cn1nc(C(F)(F)F)cc1C	none
CCC(C(=O)Nc1ccccc1OC)n1c(C(=O)OC)cc2sc(Cl)cc21 (stereo not given)	none (no result: Sfp inh)
COc1cccc2c1C(=O)C=C(C)C2=O	none
C#CCOCCOCCOCCNc1nc(N2CCN(C(=O)[C@H]([C@@H](C)CC)n3cc(CCCCN)nn3)CC2)nc(N2CCN(C(=O)[C@H](CCCCN)n3cc(CCCC)nn3)CC2)n1	none (no result: Sfp inh)
COc1cc(/C=C(/C(=O)O)c2ccc(-c3ccccc3)cc2)cc(OC)c1OC	none
COc1ccc2c(C)cc(N3CCCCCC3)nc2c1	BAZ2B inh 22.4µM, G9a inh inconclusive, Sfp inh inconclusive, JMJD2A Tudor inh 12.6µM
COc1ccc(N2CCN(c3cc(C)nc4ccc(OC)cc34)CC2)cc1	BAZ2B inh 31.6µM, HP1b binding inh inconclusive, G9a inh 50.1µM, JMJD2A Tudor inh 44.7µM
Cc1[nH]c2ccccc2c1C(=O)COC(=O)C1CC(O)CN1S(=O)(=O)c1ccc(Cl)cc1 (stereo not given)	JMJD2A Tudor inh 32µM (no result: Sfp inh)
CCN(CC)CCNC(=O)c1cccc(NC(=O)C(=O)c2cc(Br)ccc2NC(C)=O)c1	G9a inh inconclusive
N#C/C(=C/c1ccncc1)c1nc2ccccc2c(=O)[nH]1	G9a inh 45µM
CC(=O)Nc1ccc(S(=O)(=O)N(Cc2ccco2)Cc2cc3ccccc3[nH]c2=O)cc1	G9a inh 35.5µM
Cc1nc(-c2ccc(F)cc2)c(CC(=O)N(C)CC(=O)Nc2ccc(Br)cc2C)s1	G9a inh 31.6µM (no result: Sfp inh)
C=CCc1ccc(OCCCCCN2CCOCC2)c(OC)c1	BAZ2B inh 50µM, HP1b binding inh inconclusive, G9a inh 13µM, JMJD2A Tudor inh 3.5µM
O=C(O)c1cc2ccc3cccc4ccc(c1)c2c34	BAZ2B inh inconclusive (no result: TDP1 block)
COc1ccc(NC(C)C(=O)N2CCN(Cc3ccccc3)CC2)cc1 (stereo not given)	G9a inh inconclusive
COc1cccc([C@H]2Oc3ccc(OC)cc3/C(=N\O[C@@H](C)c3cn([C@H](CO)Cc4ccccc4)nn3)[C@@H]2O)c1	none (no result: BAZ2B inh, HP1b binding inh, G9a inh, JMJD2A Tudor inh)
C[C@]12CCC(=O)C=C1CC[C@@H]1[C@@H]2[C@@H](O)C[C@@]2(C)[C@H]1CC[C@]2(O)C(=O)COP(=O)(O)O	none (no result: BAZ2B inh, HP1b binding inh, TDP1 block, JMJD2A Tudor inh)
FC(F)(F)c1ccccc1-c1cncnc1NCCc1cnc[nH]1	none (no result: BAZ2B inh, HP1b binding inh, G9a inh, JMJD2A Tudor inh)
S=C(NCCc1ccccc1)Nc1c(Cl)cccc1Cl	G9a inh inconclusive, Sfp inh 31.6µM (no result: TDP1 block)
Cc1ccc(CNC(=O)CN2CCN(c3ccc(F)cc3)CC2)cc1	none (no result: G9a inh)
Cc1noc(C)c1CSc1nnc(-c2ccccc2)n1N	HP1b binding inh inconclusive, G9a inh 3.16µM, Sfp inh 31.6µM, JMJD2A Tudor inh inconclusive
Cc1ccnc(NC(=O)c2cc3cc(F)ccc3s2)c1	none
CCOC(=O)N1CCN(C(=O)C2CCN(CC3CCCCC3)CC2)CC1	G9a inh 35µM, JMJD2A Tudor inh 8.9µM
COC(=O)CNC(=O)CNC(=O)c1nn(-c2ccc(OC)c(OC)c2)c(=O)c2ccccc12	none (no result: TDP1 block)
CN1CCC(NCCC(c2ccc(F)cc2)c2ccc(Cl)cc2)CC1 (stereo not given)	BAZ2B inh 50µM, G9a inh 25µM, Sfp inh inconclusive, JMJD2A Tudor inh 0.71µM (no result: TDP1 block)
O=C(NCc1ccccn1)Nc1ccc2c(c1)OCO2	Sfp inh 79.4µM
CC(C)n1c(=S)[nH]c2c1c(=O)[nH]c(=O)n2C	BAZ2B inh inconclusive, HP1b binding inh 10µM, G9a inh inconclusive, Sfp inh 10µM, JMJD2A Tudor inh 2µM
COc1ccc(CN2CCNC(=O)C2CC(=O)NCC2CCOCC2)c(F)c1 (stereo not given)	G9a inh 79.4µM
Cc1sc2nc(SCC(=O)Nc3cccc(C(=O)O)c3)[nH]c(=O)c2c1C	G9a inh 25µM (no result: Sfp inh)
COc1ccc(/C=C/C(=O)O)cc1S(=O)(=O)NC1CCS(=O)(=O)C1 (stereo not given)	G9a inh inconclusive, TDP1 block 50µM
O=C(NN=C1CCCC1)c1cc(O)cc(O)c1	BAZ2B inh 79µM, HP1b binding inh inconclusive, TDP1 block 18µM, JMJD2A Tudor inh inconclusive (no result: G9a inh)
COc1cc(C2NC(=O)NC(C)=C2C(=O)OC(C)(C)C)ccc1OCC(=O)O (stereo not given)	JMJD2A Tudor inh inconclusive
CCCCNC(=O)N(O)C1N(/N=C/c2cccs2)C(=S)SC1(C)C (stereo not given)	none
NC1=NC(c2cn(-c3ccccc3)nc2-c2cccs2)n2c(nc3ccccc32)N1 (stereo not given)	Sfp inh 45µM, JMJD2A Tudor inh inconclusive
CCN(CC)C(=O)CN1C(=O)/C(=C/c2ccccc2)SC1=S	none (no result: TDP1 block)
CN1CCc2c(sc3c2C(=O)NC(c2ccccc2)N3)C1 (stereo not given)	G9a inh 40µM, Sfp inh 56µM
CCc1ccc(Nc2nc(N3CCOCC3)nc(N3CCOCC3)n2)cc1	JMJD2A Tudor inh inconclusive (no result: G9a inh)
Cc1ccc(/C=C/C(=O)O)cc1S(=O)(=O)NCc1ccco1	BAZ2B inh inconclusive, Sfp inh 40µM (no result: G9a inh)
CCOC(=O)c1sc(NC(=O)CCN2CCN(C)CC2)c(C(=O)OCC)c1C	BAZ2B inh inconclusive
CCN(CC)P1(=O)OC(c2cc(OC)c(OC)c(OC)c2)=Nc2c1c(C)nn2-c1ccccc1 (stereo not given)	BAZ2B inh inconclusive, G9a inh 50µM
Cc1[nH]n(-c2ncc(-c3ccc(Cl)cc3)s2)c(=O)c1C(c1ccc(Cl)cc1)C(C#N)C#N (stereo not given)	BAZ2B inh inconclusive, HP1b binding inh inconclusive, G9a inh inconclusive, Sfp inh inconclusive, JMJD2A Tudor inh 56µM
O=C(Cc1ccccc1)NNC(=S)Nc1ccccc1	G9a inh inconclusive
CC(C)(C)c1ccc(C(CC(=O)O)NC(=O)CCCc2ccccc2)cc1 (stereo not given)	none
O=C(O)CCc1n[nH]c(=S)[nH]c1=O	Sfp inh 56µM
COc1ccccc1/C=C/C(=O)NCc1ccccn1	none (no result: G9a inh)
CCOC(=O)c1sc(Nc2nc3c(OC)cccc3s2)nc1C	none (no result: HP1b binding inh, JMJD2A Tudor inh)
O=C(COCc1cc(-c2cccs2)on1)NCc1ccc(Cl)cc1	none (no result: Sfp inh)
CCOc1ccc2nc(SCC(=O)N(C)C3CCS(=O)(=O)C3)[nH]c2c1 (stereo not given)	G9a inh 40µM
